Results published in PubChem BioAssay AID1345085 (National Center for Advancing Translational Sciences (NCATS), 2018).
Results filed as inconclusive are left out. Unmarked numbers belong to inactive results. Active and inactive are the calls of the source. Calls come from the whole dose curve; as a rule, active = well fitted cell-killing curve with a large enough effect; inconclusive = small, poorly fitted or top-dose-only effect, or effect the other way; inactive = no such curve, though single readings can be large or run the other way.

system: Jar; experiment: Confirmatory qHTS for gynecologic anti-cancer compounds from libraries of approved drugs and bioactive compounds; settings: gynecologic cancer cell panel viability, ATPlite luminescence, 48 h; series mostly up to 57.6 µM; activity change, negative = viability loss: at the top concentration; note: nearly all actives have a fitted effect of over 55% in size
Procedure, shortened: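 ATPlite luminescence read-out of cell viability; IC50 from 11-point 1:3 titrations, 57.5 uM to 0.977 nM, 48 h compound exposure at 37 C, 5% CO2. Cells seeded at 1,000/well 16 h before dosing.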
% is set by controls: 0 for no effect and ±100 for the full control effect; potency is the fitted concentration of half-maximal effect.

SMILES | activity change, negative = viability loss [%] | Potency
COc1c(C)c2c(c(O)c1C/C=C(\C)CCC(=O)OCCN1CCOCC1)C(=O)OC2 | -6.9 | 
COc1cc2c(NC3CCN(C(C)C)CC3)nc(C3CCCCC3)nc2cc1OCCCN1CCCC1 |  | 10.9 µM (active)
Cc1ccc(C(=O)N(CCCN)C(c2oc3cc(Cl)ccc3c(=O)c2Cc2ccccc2)C(C)C)cc1 (centres undefined) |  | 0.0137 µM (active)
CC(=O)Nc1cccc(-n2c(=O)n(C3CC3)c(=O)c3c(Nc4ccc(I)cc4F)n(C)c(=O)c(C)c32)c1 | 5.76 | 
c1nc2nc(Nc3ccc(N4CCOCC4)cc3)nc(NC3CCCCC3)c2[nH]1 |  | 9.43 µM (active)
Cn1c(=O)c(-c2c(Cl)cccc2Cl)cc2cnc(Nc3cccc(C(=O)O)c3)nc21 |  | 2.43 µM (active)
CC(C)Oc1ccc2c(=O)c(-c3ccccc3)coc2c1 |  | 21.7 µM (active)
COc1ccccc1N1CCN(CC(O)COc2cccc3ccccc23)CC1 (centres undefined) | -22.6 | 
Cn1cnc([N+](=O)[O-])c1Sc1ncnc2nc[nH]c12 |  | 27.3 µM (active)
O=C(/C=C/c1cccc(S(=O)(=O)Nc2ccccc2)c1)NO |  | 0.943 µM (active)
CCC(=O)N1CCN(c2ccc(-n3c(=O)ccc4cnc5ccc(-c6cnc7ccccc7c6)cc5c43)cc2C(F)(F)F)CC1 |  | 1.57 µM (active)
C#C[C@]1(O)CC[C@H]2[C@@H]3CCC4=CC(=O)CC[C@@H]4[C@H]3CC[C@@]21CC | 7.43 | 
O=C1NC(=O)C(c2cnc3ccccn23)=C1c1cn2c3c(cccc13)CN(C(=O)N1CCOCC1)CC2 | -17.7 | 
Fc1cc(-c2cccc3ncc(-c4cnn(C5CCNCC5)c4)nc23)cc(F)c1CN1CCOCC1 |  | 34.3 µM (active)
